Inconclusive results are not listed. A call without a number means that no potency is given here. The source made the active and inactive calls. The call rests on the fitted dose curve; in most records, active means well fitted curve in the direction sought with a large enough effect; inconclusive means small, poorly fitted or top-dose-only effect, or another doubt; inactive means no such curve, though single readings can be large; an effect the other way counts as inactive or inconclusive.
Target: phosphoglycerate mutase (Leishmania major) (UniProt Q4Q090)
Sequence (Q4Q090 1-553): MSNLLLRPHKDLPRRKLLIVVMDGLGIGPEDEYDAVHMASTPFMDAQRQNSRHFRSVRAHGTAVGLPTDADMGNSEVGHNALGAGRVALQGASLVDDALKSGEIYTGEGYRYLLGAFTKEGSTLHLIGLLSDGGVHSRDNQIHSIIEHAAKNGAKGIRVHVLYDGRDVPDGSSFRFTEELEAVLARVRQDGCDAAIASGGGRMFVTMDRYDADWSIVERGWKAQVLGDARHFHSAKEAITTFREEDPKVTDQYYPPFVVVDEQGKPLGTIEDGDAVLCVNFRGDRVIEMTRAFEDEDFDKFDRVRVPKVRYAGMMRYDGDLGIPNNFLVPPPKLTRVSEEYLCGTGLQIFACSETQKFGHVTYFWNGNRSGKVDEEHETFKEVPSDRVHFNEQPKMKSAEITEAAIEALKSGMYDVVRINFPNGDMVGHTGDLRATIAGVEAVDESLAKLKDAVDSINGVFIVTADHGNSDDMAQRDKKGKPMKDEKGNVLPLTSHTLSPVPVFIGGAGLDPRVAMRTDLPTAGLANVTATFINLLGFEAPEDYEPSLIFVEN
Test: qHTS Validation Assay to Find Inhibitors of Phosphoglycerate Mutase (AID 504548)
Conditions: biochemical enzyme activity; series mostly up to 57.5 µM
How it was run: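 Lm PGAM at 1.25 nM final with substrate in 100 mM TEA pH 7.6, 5 mM MgCl2, 0.01% Tween-20; 45 min at room temperature. Kinase-GloPlus added, 10 min, end-point luminescence read.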

Q: Which outcome does the source give for `NC(N)=NCc1cccc(I)c1` here?
A: inactive

Q: With `CCOC(=O)[C@H](CCc1ccccc1)N[C@@H](C)C(=O)N1[C@H](C(=O)O)C[C@H]2CCCC[C@@H]21` as the compound, how does the outcome read?
A: inactive

Q: Which outcome does the source give for `CC(C)(C)NC[C@H](O)COc1nsnc1N1CCOCC1` here?
A: inactive

Q: Which outcome does the source give for `CN=C(N)NCCC[C@H](N)C(=O)O` here?
A: inactive

Target: Ubiquitin carboxyl-terminal hydrolase 1 (Homo sapiens) (UniProt O94782)
Sequence (O94782 whole entry, looked up): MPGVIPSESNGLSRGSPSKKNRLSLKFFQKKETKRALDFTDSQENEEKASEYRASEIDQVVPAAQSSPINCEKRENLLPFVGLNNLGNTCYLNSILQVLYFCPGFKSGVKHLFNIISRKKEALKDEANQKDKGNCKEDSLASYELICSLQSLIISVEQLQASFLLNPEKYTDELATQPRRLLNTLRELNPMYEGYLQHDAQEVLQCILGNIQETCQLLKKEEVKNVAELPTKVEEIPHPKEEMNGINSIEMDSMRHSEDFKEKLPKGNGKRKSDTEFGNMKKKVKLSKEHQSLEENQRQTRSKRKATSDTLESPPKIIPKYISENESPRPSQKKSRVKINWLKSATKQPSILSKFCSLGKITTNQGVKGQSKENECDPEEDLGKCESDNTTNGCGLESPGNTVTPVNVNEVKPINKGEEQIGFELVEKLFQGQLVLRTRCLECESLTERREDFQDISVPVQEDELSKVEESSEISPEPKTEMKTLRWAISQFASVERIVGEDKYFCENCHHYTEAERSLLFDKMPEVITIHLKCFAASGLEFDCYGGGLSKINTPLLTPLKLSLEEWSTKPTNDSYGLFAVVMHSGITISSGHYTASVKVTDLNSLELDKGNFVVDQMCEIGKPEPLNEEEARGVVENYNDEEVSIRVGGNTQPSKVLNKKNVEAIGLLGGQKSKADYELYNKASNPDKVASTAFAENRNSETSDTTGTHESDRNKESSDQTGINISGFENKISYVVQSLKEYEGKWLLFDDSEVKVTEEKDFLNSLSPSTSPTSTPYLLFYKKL
Test: Inhibitors of USP1/UAF1: Pilot qHTS (AID 504865); further: nearly all actives have a fitted effect of over 35% in size; further: potency means the concentration at half of the fitted maximal effect
Conditions: purified USP1/UAF1, Ub-rhodamine cleavage fluorescence; series mostly up to 114 µM
How it was run: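 1nM USP1/UAF1 + cpd, 15 min RT; start w/ Ub-Rho 150nM final; kinetic FL 480/540 nm, 6 reads q60 s. Buffer 50mM HEPES pH 7.8, 0.5mM EDTA, 1mM TCEP, 0.01% Tween-20, 0.1 mg/ml BSA.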

Q: Which Potency does the source give for `CCCc1ncc(C[n+]2ccccc2C)c(N)n1` here?
A: inactive

Q: For `CN(C)CCOC(=O)C(c1ccccc1)C1(O)CCCC1` (stereo not drawn), which Potency is on record?
A: inactive

Q: With `CCOC(=O)c1c(N)sc2c1CCN(Cc1ccccc1)C2` as the compound, how does the Potency read?
A: inactive

Q: For `CC(=O)OCC(=O)[C@H]1CC[C@H]2[C@@H]3CCC4=CC(=O)CC[C@]4(C)[C@H]3CC[C@]12C`, which Potency is on record?
A: inactive

Q: Which Potency does the source give for `NC(N)=NCc1cccc(I)c1` here?
A: inactive

Q: For `O=C(Oc1cccc2cccnc12)c1ccccc1`, which Potency is on record?
A: inactive

Q: Which Potency does the source give for `NCc1ccccc1Sc1ccccc1CO` here?
A: inactive

Q: For `COc1cc(O)c(C(=O)c2ccccc2)cc1S(=O)(=O)O`, which Potency is on record?
A: inactive

Q: Which Potency does the source give for `CCOC(=O)[C@H](CCc1ccccc1)N[C@@H](C)C(=O)N1[C@H](C(=O)O)C[C@H]2CCCC[C@@H]21` here?
A: inactive

Q: With `CC(C)(C)NC[C@H](O)COc1nsnc1N1CCOCC1` as the compound, how does the Potency read?
A: inactive

Q: Which Potency does the source give for `OC(C#CCN1CCCC1)(c1ccccc1)c1ccccc1` here?
A: inactive

Q: With `CC(=O)OC[C@H]1O[C@@H](n2ncc(=O)[nH]c2=O)[C@H](OC(C)=O)[C@@H]1OC(C)=O` as the compound, how does the Potency read?
A: inactive

Q: Which Potency does the source give for `CCC1Nc2cc(Cl)c(S(N)(=O)=O)cc2S(=O)(=O)N1` (stereo not drawn) here?
A: inactive

Q: With `OCCOCCN1CCN(C2=Nc3ccccc3Sc3ccccc32)CC1` as the compound, how does the Potency read?
A: inactive

Q: Which Potency does the source give for `CCc1ccc(C(=O)C(C)CN2CCCCC2)cc1` (stereo not drawn) here?
A: inactive

Q: Which Potency does the source give for `Clc1cccc(C(c2ccc3nc[nH]c3c2)n2ccnc2)c1` (stereo not drawn) here?
A: inactive

Q: Which Potency does the source give for `COc1cc(NS(=O)(=O)c2ccc(N)cc2)ncn1` here?
A: inactive

Q: Which Potency does the source give for `CN=C(N)NCCC[C@H](N)C(=O)O` here?
A: inactive

Q: Which Potency does the source give for `NS(=O)(=O)Cc1noc2ccccc12` here?
A: inactive

Q: With `CCNC(=O)NCc1cccc(Cl)c1` as the compound, how does the Potency read?
A: inactive

Q: For `Cc1c[nH]c2ccccc12`, which Potency is on record?
A: inactive

Q: With `CCN(CC)CCOC(=O)C(Cc1cccc2ccccc12)CC1CCCO1` (stereo not drawn) as the compound, how does the Potency read?
A: inactive

Q: Which Potency does the source give for `O=S(=O)(O)c1ccc(O)cc1` here?
A: inactive

Q: Which Potency does the source give for `O=C(Nc1cccc(C2=NCCN2)c1)Nc1cccc(C2=NCCN2)c1` here?
A: inactive

Q: For `Cc1ccccc1OCC(O)CO` (stereo not drawn), which Potency is on record?
A: inactive

Q: Which Potency does the source give for `O=C(O)Cc1csc(-c2ccc(Cl)cc2)n1` here?
A: inactive

Q: With `CCCCN=C(N)N=C(N)N` as the compound, how does the Potency read?
A: inactive

Q: Which Potency does the source give for `O=C(O)CCNC(=O)c1ccccc1` here?
A: inactive

Q: Which Potency does the source give for `COc1ccc(-c2cc(C(F)F)nn2-c2ccc(S(N)(=O)=O)cc2)cc1F` here?
A: inactive

Q: For `O=C(CCN1CCN2CCCC2C1)N1c2ccccc2Sc2ccc(Cl)cc21` (stereo not drawn), which Potency is on record?
A: inactive

Q: With `CCCCCCCCCCCCCC[N+](C)(C)Cc1ccccc1` as the compound, how does the Potency read?
A: 28.2 µM (active)

Q: Which Potency does the source give for `CN(C)CCOC(c1ccc(Cl)cc1)c1ccccn1` (stereo not drawn) here?
A: inactive

Q: With `O=C1C(CCS(=O)c2ccccc2)C(=O)N(c2ccccc2)N1c1ccccc1` (stereo not drawn) as the compound, how does the Potency read?
A: inactive

Q: For `CN1CCN(C2=Nc3cc(F)ccc3Cc3ccccc32)CC1`, which Potency is on record?
A: inactive

Q: Which Potency does the source give for `c1ccc(-c2nc[nH]c2-c2ccccc2)cc1` here?
A: inactive

Q: With `C/C=C/C=N/NC(=O)c1ccncc1` as the compound, how does the Potency read?
A: inactive

System: not listed separately
Test: qHTS for Inhibitors of ATXN expression: Validation of Cytotoxic Assay (AID 588349)
Conditions: cytotoxicity counter-screen for ATXN expression inhibitors, cell viability; series mostly up to 57.1 µM
How it was run: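 HEK293 cells were dosed with titrated compounds for 72 hr at 37 degrees C. Viability was read by CellTiter Glo luminescence, with intracellular ATP as the marker of cell survival.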

Q: Which outcome does the source give for `NC(N)=NCc1cccc(I)c1` here?
A: inactive

Q: Which outcome does the source give for `CCOC(=O)[C@H](CCc1ccccc1)N[C@@H](C)C(=O)N1[C@H](C(=O)O)C[C@H]2CCCC[C@@H]21` here?
A: inactive

Q: With `CC(C)(C)NC[C@H](O)COc1nsnc1N1CCOCC1` as the compound, how does the outcome read?
A: inactive

Q: With `CN=C(N)NCCC[C@H](N)C(=O)O` as the compound, how does the outcome read?
A: inactive

System: not listed separately
Test: qHTS for Inhibitors of ATXN expression: Validation (AID 588378); further: nearly all actives have a fitted effect of over 75% in size
Conditions: cell-based ATXN2 expression reporter assay, luminescence; series mostly up to 57.1 µM
How it was run: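 Cells: HEK293-ATXN2-FFLuc, phenol-red free DMEM, 2 h attachment. Compound pin-transfer, 24 h, 37 degrees C, 5% CO2. CellTiter-Fluor 30 min, Ex405/Em525; Bright-Glo 5 min, luminescence 2 s exposure.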

Q: Which outcome does the source give for `NC(N)=NCc1cccc(I)c1` here?
A: inactive

Q: Which outcome does the source give for `CCOC(=O)[C@H](CCc1ccccc1)N[C@@H](C)C(=O)N1[C@H](C(=O)O)C[C@H]2CCCC[C@@H]21` here?
A: inactive

Q: Which outcome does the source give for `CC(C)(C)NC[C@H](O)COc1nsnc1N1CCOCC1` here?
A: inactive

Q: Which outcome does the source give for `CN=C(N)NCCC[C@H](N)C(=O)O` here?
A: inactive
